Assay outcomes (PubChem)
ALOX12 inh – blocks human arachidonate 12S-lipoxygenase; AID 1671190; hit rate 1.1% among 580,000; purified 12hLO, xylenol orange hydroperoxide absorbance; P18054; Potency, µM (doses to about 108 µM), inactives show at the top dose activity change, negative = inhibition, actives largely listed as inhibitors; further: potency means the concentration at half of the fitted maximal effect; on the % scale 0 is the no-effect control and ±100 the full control effect
Target sequence (P18054 whole entry, looked up): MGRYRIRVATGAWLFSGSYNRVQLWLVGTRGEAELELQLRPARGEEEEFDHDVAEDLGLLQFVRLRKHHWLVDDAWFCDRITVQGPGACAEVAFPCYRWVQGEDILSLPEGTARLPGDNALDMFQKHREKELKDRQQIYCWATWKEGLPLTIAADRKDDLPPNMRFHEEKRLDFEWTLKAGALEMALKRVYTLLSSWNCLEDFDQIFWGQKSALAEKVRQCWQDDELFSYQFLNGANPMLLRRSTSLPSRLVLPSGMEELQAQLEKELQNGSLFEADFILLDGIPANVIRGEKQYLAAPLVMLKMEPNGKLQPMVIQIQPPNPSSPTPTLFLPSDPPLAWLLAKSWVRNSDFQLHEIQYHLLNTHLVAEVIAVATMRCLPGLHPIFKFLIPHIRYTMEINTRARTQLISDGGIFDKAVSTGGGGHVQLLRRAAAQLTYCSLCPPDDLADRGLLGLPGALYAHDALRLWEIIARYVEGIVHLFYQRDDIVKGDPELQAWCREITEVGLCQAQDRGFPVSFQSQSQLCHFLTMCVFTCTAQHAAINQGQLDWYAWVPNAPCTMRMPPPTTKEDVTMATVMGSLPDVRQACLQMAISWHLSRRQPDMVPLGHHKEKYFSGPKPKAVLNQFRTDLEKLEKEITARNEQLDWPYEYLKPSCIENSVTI
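Purified human 12hLO at 150 nM in 25 mM Hepes, 0.01% Triton X-100, pH 7.0, preincubated 15 min at room temperature with compound. Reaction started with 40 uM arachidonic acid, 30 min at room temperature. Hydroperoxide measured by Fe-xylenol orange, 573/405 nm absorbance ratio.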
Nrf2 inh – inhibitors of Nrf2 signaling; hit rate 2.1% among 360,000; AID 504444; A549 ARE-Fluc reporter, luciferase luminescence, 18-24 h; Potency, µM (highest dose often 46 µM), inactives show top-dose activity change, negative = inhibition, most hits filed as inhibitors; further: potency means the concentration at half of the fitted maximal effect; on the % scale 0 is the no-effect control and ±100 the full control effect; nearly all actives have a fitted effect of over 60% in size
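Nrf2 activity is the BugLite luminescence, read 15 min after reagent at room temperature, following CellTiter-Fluor cytotoxicity readout (30 min, 37C). Compound titrations were applied for 18-24 h to 5000 A549 ARE_Fluc cells/well in 5% FBS OPTI-MEM.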
A549 viability – counter-screen for Nrf2 inhibitors: cytotoxicity in A549 cells; Potency, µM (top dose mostly 46 µM), without a hit: top-dose activity change, negative = cytotoxicity, hits mostly inhibitors; AID 504648; hit rate 0.16% among 390,000; A549 ARE-Fluc cells, CellTiter-Fluor viability, 18-24 h; further: potency means the concentration at half of the fitted maximal effect; on the % scale 0 is the no-effect control and ±100 the full control effect
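Cytotoxicity counterscreen: CellTiter-Fluor fluorescence was measured in A549 ARE_Fluc cells after 18-24 h of compound exposure in a concentration series. The subsequent BugLite luminescent read reports ARE-luciferase activity.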
Nrf2 activator – Nrf2 pathway activation. Potency, µM (highest dose often 46.1 µM), for inactives: at the highest dose activation, actives largely listed as activators. AID 624171. AREc32 ARE-luciferase reporter (MCF7-derived line), luminescence, 24 h. hit rate 0.31% among 410,000; further: potency means the concentration at half of the fitted maximal effect; % of control where 0% means no effect; nearly all actives have a fitted effect of over 65% in size
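ARE activation measured as luciferase luminescence (Steady-Glo, 30 min RT) in AREc32_Fluc cells after 24 hr compound exposure at 37 deg C, 5% CO2; cells seeded overnight at 1000/well in OPTI-MEM, 5% FBS.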
LDHA inh – inhibitors of human lactate dehydrogenase A. hit rate 0.15% among 480,000. P00338. purified LDHA, NADH/diaphorase-resazurin fluorescence; active compounds read low. activity change, % (values are at about 110 or 230 µM); in the data active means activity change below about -30%; inconclusive means mostly about -25% to -30%;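 further: plate controls were DMSO wells for no effect and wells without enzyme for full effect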
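Remaining NADH was detected by diaphorase (0.133 mg/mL) converting 37 µM resazurin to fluorescent resorufin, read at 0 and 20 minutes. The preceding 5-minute room-temperature reaction used 2 nM LDHA, 0.2 mM sodium pyruvate and 0.06 mM NADH at pH 7.4.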
ERG Ets-DNA blk – ERG Ets/DNA interaction inhibition | P11308 | fluorescence polarization, His-ERG Ets domain / labelled DNA | Potency, µM (titrated, usually from 76.9 µM), for inactives: top-dose FP activity, negative = inhibition, most hits filed as inhibitors | hit rate 0.028% among 370,000; active means well fitted inhibition curve with a large enough effect in the polarisation, with a control signal flat; inconclusive means small, poorly fitted or top-dose-only effect, or effect the other way, or a change in a side signal; inactive means no such curve, though single readings can be large or run the other way; the % refers to the polarisation;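 further: polarization taken with two DNA probes labelled with fluorescein and Texas red; potency means the concentration at half of the fitted maximal effect; % of control where 0% means no effect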
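His-tagged ERG Ets domain (1 uM in the protein solution; 300mM KCl, 50mM Tris-HCl, 1mM EDTA, 1mM DTT, pH 7.5) received compound, then a probe mix of 5 nM fluorescein-DNA and 100nM Texas-615-DNA. Fluorescence polarization was read for both dyes.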
Starred values were filed as active, the others as inactive; ? = inconclusive; . = no result given; [ ] = another dose, or the depositor's remark. Hits are enriched below; roughly 2.7% of the tested compounds scored in any of these assays. Unless noted, the call rests on the fitted dose curve; in most records, active means well fitted curve in the direction sought with a large enough effect; inconclusive means small, poorly fitted or top-dose-only effect, or another doubt; inactive means no such curve, though single readings can be large; an effect the other way counts as inactive or inconclusive.

SMILES	ALOX12 inh	Nrf2 inh	A549 viability	Nrf2 activator	LDHA inh	ERG Ets-DNA blk
O=C(NC(=S)Nc1ccccn1)c1ccccc1	?	?	-6.9%	?	-4.9	9.1%
CN(C)c1ccc(/C=C2/C[N+](C)(C)C/C(=C/c3ccc(N(C)C)cc3)C2=O)cc1	50.1µM*	?	14.6µM*	25.2%	9.1	101.4%
CN1CCC(Cn2ccc3c(N4CCOCC4)nc(-c4ccc5cn[nH]c5c4)cc32)CC1	3.4%[176 µM]	.	.	.	.	.
O=C(NC1CC2CC1C1CCCC21)c1nc(Cl)ccc1Cl (stereo not drawn)	14.5%	.	.	.	-2.6	.
COc1ccc(-c2cccc(-c3nc4ccc(Cl)cn4c3NC3CCCCC3)c2)cc1	7.08µM*	-4.1%	-12.8%	3.2%	0.4	0.0%
O=S(=O)(c1ccc2c(c1)OCCO2)N1CCC(c2nc3ccccc3[nH]2)CC1	21.0%	.	-8.2%	0.0%	1.2	-8.3%
O=C(NCCc1cccs1)C1CCN(c2ccc(C(F)(F)F)cn2)CC1	9.9%	.	.	.	-30.6*	.
CCCCNc1c(-c2ccc(OC)c(Sc3ccc(OC)cc3)c2)nc2ccccn12	.	18.4µM*	?	-2.5%	1.5	1.8%
CC(=O)c1ccc(Sc2ccc(F)cc2)c(F)c1	?	.	.	.	7.4	.
N=C1S/C(=C\c2ccc(-c3cccc(Cl)c3)o2)C(=O)N1c1nccs1	-24.1%	8.2µM*	?	8.9%	-5.1	11.0%
CC1(c2ccc3c(c2)OCO3)NC(=O)N(Cc2coc(-c3cccs3)n2)C1=O (stereo not drawn)	?	.	.	.	2.5	.
CCOCCn1ccc2c(OCC(=O)Nc3ccc(OC)c(OC)c3)cccc2c1=O	-15.3%	11.6µM*	-18.1%	-0.2%	-6.3	-2.2%
CCn1nc(C)c2c(-c3ccccc3)cc(=O)n(C(C)C(=O)NCCC(C)C)c21 (stereo not drawn)	?	-9.9%	-13.1%	4.8%	3.1	1.8%
CC(=O)C1=C(C)N(CC2CC2)C(=O)N[C@H]1c1ccc(Br)cc1	3.7%	20.5%	2.5%	0.6%	-3.4	-10.4%
CC(C)C(=O)NC(c1ccc(Cl)cc1Cl)c1ccc2cccnc2c1O (stereo not drawn)	-29.0%	13µM*	?	3.8%	9.7	5.0%
COC(=O)c1sc(-c2cccs2)cc1NC(=O)/C=C/C(=O)O	-17.7%	11.0%	-6.7%	15.8µM*	-0.8	1.8%
CC1(O)CC(c2ccc(Cl)cc2)=NN1C(=O)c1ccc([N+](=O)[O-])cc1 (stereo not drawn)	?	18.4µM*	?	6.9%	-7.1	8.1%
CCn1nc(C)c2c(-c3ccccc3)cc(=O)n(C(C)C(=O)NCCc3ccccc3)c21 (stereo not drawn)	?	18.4µM*	-11.1%	5.3%	3.6	-4.2%
O=C(c1ccco1)N1CCN(CCCCOc2ccc(F)cc2)CC1	31.6µM*	-5.4%	-1.6%	0.1%	-1.7	0.1%
COc1ccc2[nH]cc(C(C(=O)O)N3CCN(CCOc4ccc(Cl)cc4)CC3)c2c1 (stereo not drawn)	-19.9%	.	.	.	4.4	.
COc1ccc(Cc2nc(-c3ccc(Br)o3)no2)cc1	-4.3%	.	.	.	4.8	.
O=C(COC(=O)c1ccc2ccccc2n1)Nc1cccc(Cl)c1	?	.	.	.	-14.1	.
CCc1ccccc1NC(=O)c1sc2nc3c(cc2c1N)CN(C)CC3	?	.	.	.	5.1	.
CCS(=O)(=O)c1ccc(Cc2ccc(S(=O)(=O)CC)cc2)cc1	8.91µM*	.	.	.	-3.6	.
Cc1nnc(N=c2ssnc2Cl)o1	3.16µM*	0.3%	12.9%	3.6%	-1.0	13.3%
COc1ccc(N(CCCN2C(=O)c3cccc4cccc(c34)C2=O)C(=O)c2cccc(OC)c2)cc1	35.1%	-17.4%	-6.1%	?	1.3	-4.4%
Brc1ccc(C2=CC(c3ccco3)n3nnnc3N2)cc1 (stereo not drawn)	?	1.5%	-2.3%	5.01µM*	-7.4	0.3%
CCc1cc(=O)n(CC(=O)N2CCCCC2CC)c(-c2ccccc2)n1 (stereo not drawn)	42.0%	.	.	.	-0.2	.
